Source: ChEMBL document CHEMBL3988442, “University of Dundee, Small-Polar-MMV Screening Library” (2021)

biological target: AMP-activated protein kinase, AMPK (Homo sapiens) (UniProt P54646+O43741+P54619+Q9UGJ0+Q9Y478+Q13131+Q9UGI9); test: AMP-dependent Kinase enzyme assay. An in vitro enzyme assay that detects ADP turnover that is directly proportional to AMPK activity. This uses naive AMPK that is activated during the assay with MK-8722; assay type: functional; set-up: scale not given: direction of the effect not stated beside the values; settings: 30 µM

| SMILES | Percent Effect [%] |
| --- | --- |
| Cc1ccc2nc(CN3CCCCC3CCN3CCOCC3)cn2c1 (stereo not given) | 6.28 |
| CCC(C(=O)NCCc1coc(-c2ccc(C)cc2)n1)N(C)C (stereo not given) | 6.54 |
| CCCc1cc(=O)[nH]c(-n2nc(-c3cccs3)cc2N)n1 | -6.1 |
| Cc1cc(NCCc2cnccn2)nc(-c2ccccc2O)n1 | 19.4 |
| CC(NCc1nnc2n1CCCC2)c1nc(C(C)(C)C)no1 (stereo not given) | -0.825 |
| Cc1noc(C)c1C(=O)N(C)C(C)c1ccc(S(C)(=O)=O)cc1 (stereo not given) | -2.19 |
| O=C(c1ccc(=O)[nH]c1)N1CCC(Oc2cccc(C(F)(F)F)c2)CC1 | -3.39 |
| CC(C)(NCCOc1ccc(CC#N)cc1)c1nccs1 | -2.44 |
| O=C(NCCNCc1cccc2c1OCCCO2)C1CCCC1 | -0.551 |
| CCCS(=O)(=O)N1CCC(c2ccc(OC)cc2)CC1 | 2.67 |
| Cc1cnc(C(=O)NCC2CCOc3ccccc3C2)cn1 (stereo not given) | -2.4 |
| CN1CC(c2n[nH]c(=O)n2-c2cccc(Cl)c2)CC1=O (stereo not given) | -12.1 |
| O=C(Nc1ccncc1)NC1CCN(c2ccccc2OC(F)F)C1 (stereo not given) | -0.97 |
| CC(C(=O)NCC(C)(C)c1ccc2c(c1)OCCO2)n1cncn1 (stereo not given) | 11.3 |
| O=C(NCCCn1ccnc1)C1COCC(=O)N1Cc1ccccc1 (stereo not given) | 3.38 |
| CC(C)CNC(=O)Nc1cccc(OCC#N)c1 | 2 |
| CN(Cc1nncn1C)C(=O)c1cc(COc2ccccc2F)[nH]n1 | -9.05 |
| COCCOc1ncccc1NCc1nc2ccccc2n1C | 7.32 |
| Cc1cccc(CN2CCCC2c2cccc(Nc3nccs3)n2)c1 (stereo not given) | 6.23 |
| COc1c(C)cnc(CN2CCn3c(C)nnc3C2)c1C | 8.91 |

| SMILES | Percent Effect [%] |
| --- | --- |
| CCCC1COCCN1Cc1ccc(S(=O)(=O)NC)cc1 (stereo not given) | 0.167 |
| COc1ccc(CC2(CO)CCN(c3cc(C#N)ccn3)CC2)cc1 | 112 |
| CN(C)Cc1cccc(-c2cccnc2C(=O)NCc2cn(C)cn2)c1 | 23.4 |
| CSCc1noc(-c2ccc(C)c(N3CCNC3=O)c2)n1 | 13.8 |
| COCC(=O)N1CCC(c2c(C(=O)N(C)C)sc3ncccc23)C1 (stereo not given) | 1.82 |
| COc1ncc(CN2CCC3(CCNC(=O)CC3)CC2)cn1 | -1.6 |
| Cc1nc(CN(C)Cc2csc(-c3cccs3)n2)co1 | 10.3 |
| CCCc1nc(C)cc(N2Cc3cnn(CCO)c3C2)n1 | 5.18 |
| CC(C)COc1cncc(N2CCCN(CC(F)(F)F)CC2)n1 | 3.81 |
| NC(=O)CC1CCCN(c2cncc(OCc3ccccc3)n2)C1 (stereo not given) | 20.7 |
| CCCc1n[nH]c(=O)n1Cc1ccc(OC)cc1 | 3.68 |
| OCc1cccc(OCc2ccon2)c1 | 4.35 |
| CN(Cc1ccccc1)c1cnn(CC2CCCCO2)c(=O)c1 (stereo not given) | 7.07 |
| CC(C)(C)OC(=O)N[C@H]1CCN(c2cncc(Br)c2)C1 | 6.52 |
| Cc1nc(CNC(=O)c2cc(COc3cccc(F)c3)[nH]n2)n[nH]1 | 0.77 |
| CC(C)Oc1ccccc1CNC(=O)N(C)C(C)CS(C)(=O)=O (stereo not given) | 9.72 |
| CN(c1ncc(S(N)(=O)=O)s1)C1CCC1 | 5.05 |
| COCCN1CCN(C(=O)C(c2cccc(F)c2)N(C)C)CC1 (stereo not given) | -5.71 |
| NC(=O)c1ccc(NC2CCOC3(CCCC3)C2)nn1 (stereo not given) | 0.506 |
| Cc1nnc(C(C)N2CCCN(Cc3noc(C4CC4)n3)CC2)o1 (stereo not given) | -4.62 |
